“And” between values parts separate entries of the source, which are not always exact repeats. Equal values may be shown once. Compounds without any hit were thinned out: in the full panel of roughly 79,000, 15% have a hit. A number with no mark means an inactive call. The source made the active and inactive calls. Rule as the data show it: active = growth inhibition above about 70%; inactive = the rest.
Assay: NCI Yeast Anticancer Drug Screen. Data for the mec2-1 strain (AID 157)
Conditions: S. cerevisiae mec2-1 strain, at 5.0 µM (retest, dose inferred, filed as 0.5), hits give high values
In short: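 Using mec2-1 yeast: add compound, measure growth, express inhibition versus vehicle-treated cultures.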

| SMILES | growth inhibition |
| --- | --- |
| O=c1[nH]cnc2[nH]cc(CN3CCCCC3)c12 | -7% |
| NCCBr | -1% |
| CSc1ncc(COP(=S)(OCc2cnc(SC)nc2N)OCc2cnc(SC)nc2N)c(N)n1 | 15% |
| O=[N+]([O-])c1ccc(O)c(Cl)c1 | -2% |
| CCN(CC)CC(=O)c1ccc2c(ccc3ccccc32)c1 | 26% |
| Cc1ccc([C@H]2N[C@@H]2c2ccccn2)cc1 | -18% |
| CCC1(C2=CCCCC2)C(=O)NC(=S)NC1=O | -11% |
| Cn1cnc(C(=N)[Se])c1N | 30% |
| CCOC(=O)NC(=S)[S][Sb]([S]C(=S)NC(=O)OCC)[S]c1nc2ccc(N=Nc3ccc(NS(=O)(=O)c4ccc(NC(=O)C(N5CC5)(N5CC5)N5CC5)cc4)cc3)cc2s1 | 33% |
| COc1ccccc1/C=C(/C)[N+](=O)[O-] | 35% and 21% |
| O=c1oc2ccccc2c(O)c1C(c1ccc(OCc2ccccc2)cc1)c1c(O)c2ccccc2oc1=O | 16% |
| COc1cc(N(CCCl)CCCl)ccc1C=Nc1cccc(Cl)c1 | -6% |
| O=[N+]([O-])c1cc2c([N+](=O)[O-])cccc2o1 | 8% |
| ClCCN(CCCl)c1ccc(C2N(Cc3ccc(N(CCCl)CCCl)cc3Cl)CCCN2Cc2ccc(N(CCCl)CCCl)cc2Cl)cc1 | -3% |
| CCN(Cc1ccccc1)CC(O)c1ccc(Cl)c(Cl)c1 (centres undefined) | -1% |
| FC1(F)C(Cl)=[C]([Hg][C]2=C(Cl)C(F)(F)C(F)(F)C(F)(F)C2(F)F)C(F)(F)C(F)(F)C1(F)F | 66% |
| CCn1c(O)c(C(=O)NC(C)c2ccc([N+](=O)[O-])cc2)c(=O)n(CC)c1=S (centres undefined) | 33% |
| CC(=O)[O][Hg][c]1ccccc1N | 36% |
| CCC[CH2][Sn]1([CH2]CCC)[O]Cc2nc(C)ccc2[O]1 | 29% |
| CCCCCCCCCCCCC(=O)[O][Hg][c]1ccccc1 | 100% (active) |

| SMILES | growth inhibition |
| --- | --- |
| CN(C)CC1CC2C3CC=C4CC(O)CCC4(C)C3CCC2(C)C1=O (centres undefined) | -1% |
| CC(=O)O.CC(=O)[O-].CC(=O)[O-].[Co+3].[NH-]CC[NH-].[NH-]CC[NH-] | -5% |
| Nc1nc(CCl)cs1 | 0% |
| CC1=CCC2(C)C3CCC4(C)C(O)CCC4C3CCC2(C)C1 (centres undefined) | -17% |
| CC1CCC2(NC1)OC1CC3C4CC=C5CC(O)CCC5(C)C4CCC3(C)C1C2C (centres undefined) | 56% and 13% |
| CCN1CCC(O)(c2ccc(Cl)c(Cl)c2)C(C(=O)c2ccc(Cl)c(Cl)c2)C1 (centres undefined) | 57% |
| O=C(c1ccccc1)c1c(CC(O)c2ccccn2)n(C(=O)c2ccccc2)c2ccccc12 (centres undefined) | -8% |
| CC(O[Si](c1ccccc1)(c1ccccc1)C(C)(C)C)[C@H](NC(=O)OC(C)(C)C)C(=O)O (some centres undefined) | -4% |
| CC(C)=CC1CC(C)C2(CCC3(C)CC4C(C(=O)CC4(C)O)/C(C=O)=C\CC32)O1 (centres undefined) | 99% (active) |
| CC(=O)O[C@H]1C[C@@H]2OC3C=C(C)CCC3(C)[C@@]1(C)[C@@]21CO1 (some centres undefined) | 100% (active) |
| O=C1NC(=O)C([N+](=O)[O-])C(=O)N1 | -14% |
| N#C[S-].[Nd+3].c1ccc(-c2ccccn2)nc1.c1ccc(-c2ccccn2)nc1.c1ccc(-c2ccccn2)nc1 | 40% |
| CC(=O)Nc1ccccc1[As](O[As](c1ccccc1)c1ccccc1NC(C)=O)c1ccccc1 (centres undefined) | 24% |
| Oc1cccc[c]1[Hg][Cl] | 99% (active) |
| Nc1nc(N)c(-c2ccc(Cl)c(Cl)c2)c(CCc2ccc(CNC(=O)Nc3ccc(S(=O)(=O)F)cc3)cc2)n1 | 0% |
| C1CC[N-]CC1.CC(=N\O)/C(C)=N/O.CC(=N\O)/C(C)=N/O.OC1[CH-]CCCC1.[Co+2] | 5% |
| CC(=O)OC1C2(CC3N4C(=O)C5(CO)SSC4(CC31O)C(=O)N5C)OC(C)C(C)(C)C2=O (centres undefined) | 80% (active) |
| C[C@H]1C/C=C/[C@H]2[C@@H]3O[C@]3(C)[C@@H](C)[C@H]3[C@H](Cc4ccccc4)NC(=O)[C@]32OC(=O)O/C=C/[C@@](C)(O)C1=O | 19% |
| C1CC[N-]CC1.[Cl][Au]([Cl])[Cl] | 15% |
